Screens deposited in PubChem BioAssay by SRMLSC.
A340 absorber – compounds absorbing at 340 nm. 65,000 tested, under 10 active. compound absorbance at 340 nm, fold over control. AID 708. fold change at 10 µM;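 active = at 10 µM dose, initial 340 nm absorbance at least 2 fold that of control wells; inactive = change under 2 fold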;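 note: initial absorbance extrapolated from kinetic A340 decline of NADH oxidation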
NADH enzymes – inhibition of NAD/NADH coupling enzymes, library profiling; coupled PK/LDH NADH assays, four targets; hit rate 0.02% among 65,000; IC50, µM (top dose mostly 10 µM);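 active = single-dose screening hits from any of four coupled enzyme assays that gave an IC50 when retested across doses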;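 note: the DPM-DC format reads NADH fluorescence rather than 340 nm absorbance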
PMK inhibit – blocks S. pneumoniae phosphomevalonate kinase; purified PMK, PK/LDH-coupled NADH absorbance 340 nm; inhibition, % at 10 µM; hit rate 0.49% among 65,000; AID 539;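 active = top-ranked compounds by inhibition in the single 10 µM screen, taking a fixed number of the strongest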
DPM-DC inhibit – S. pneumoniae DPM-DC inhibition; purified DPM-DC, PK/LDH coupled NADH fluorescence; calls only at 10 µM; hit rate 0.49% among 65,000;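 active = the 320 compounds with the highest percent inhibition in the single-dose primary screen, excluding strongly autofluorescent ones, cut at about 32% in these data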;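 note: kinetic rate of NADH fluorescence loss reporting ADP formed by the decarboxylase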
Fluor 339 460 – intrinsic fluorescence of library compounds, ex339/em460 – biochemical, MLSMR library, data from DPM-DC assay, artefact control, profiling panel; compound autofluorescence, ex339/em460 nm, NADH buffer; stronger effect = higher value; 1 = no-compound wells, NADH background; fluorescence fold increase at 10 µM; hit rate 5.5% among 65,000; AID 709;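 active = at 10 µM, mean starting fluorescence two-fold or more over control wells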;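 note: signal is the first read of a kinetic run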
Spn MK inh – S. pneumoniae mevalonate kinase inhibition; purified MK, PK/LDH-coupled NADH absorbance 340 nm; inhibition, % at 10 µM; hit rate 0.48% among 65,000; AID 555;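 active = ranked among the strongest by inhibition in the single 10 µM screen, a fixed top-ranked set picked for dose follow-up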
Of the large screens only hits and unclear results are named; the others gave an inactive call. A selection: hits, their analogues and other compounds. The true share with any hit is near 6.5%.

c1ccc(-c2cnnc(SCc3cn4cccnc4n3)n2)cc1	none
CCOc1ccc2[nH]c3c(N4CCN(c5ccccn5)CC4)ncnc3c2c1	Fluor 339 460 2.7
CCOC(=O)C(CCc1nnc(N)s1)C(=O)OCC	PMK inhibit 30
COC(=O)c1cc(-c2c(C)oc3cc(OC)ccc3c2=O)c(C)o1	none
Cc1cccc2cc(CN(CC3CCCO3)C(c3nnnn3Cc3ccco3)C(C)C)c(=O)[nH]c12 (centres undefined)	none
O=C(c1ccco1)N1CCN(C(=O)C2CCN(S(=O)(=O)Cc3ccccc3)CC2)CC1	none
COC(=O)c1cc(C(=O)OC)cc(S(=O)(=O)Nc2ccc(Cl)c(N)c2)c1	none
CCOC(=O)N1CCC(NC(=O)c2csc3c2CCCC3)CC1	none
c1ccc2c(c1)[nH]c1c(N3CCSCC3)ncnc12	none (no result: DPM-DC inhibit)
Cc1csc(NC(=O)c2sc3nc(-c4cccs4)ccc3c2N)n1	Fluor 339 460 2.39 (not shown: DPM-DC inhibit)
CN(C(=O)C1CCOC1)c1nnc(-c2cnccn2)s1 (centres undefined)	none
Cc1ccc(-c2csc3nnc(SCC(=O)Nc4cccc(C)n4)n23)cc1	none
O=C(Nc1c(-c2ccccc2)nc2ccccn12)c1ccco1	none
CCCCOc1ccccc1C(=O)NCC(=O)O	none
N#Cc1c(N2CCOCC2)nc(-c2ccco2)c2c1CCCC2	Fluor 339 460 2.3 (not shown: DPM-DC inhibit)
CC(C)C1Oc2ccccc2N(CC(=O)NCCCN2C(C)CCCC2C)C1=O (centres undefined)	Spn MK inh 47
COc1ccc(-n2c(Cn3c(=O)sc4ccccc43)nnc2SCC(=O)N2CCCC2)cc1	none
CC(C)OC(=O)CCc1nc2ccccc2[nH]c1=O	Fluor 339 460 2.04
O=C(Nc1ccccc1C(=O)OCC(=O)N1CCc2ccccc2C1)c1ccco1	none
Clc1ccc(OCCn2ccnc2)c(Cl)c1	none
COC(=O)CNC(=O)Cc1c(F)cccc1Cl	none
COC(=O)c1cc(Cc2ccc(N)c(C(=O)OC)c2)ccc1N	Fluor 339 460 2.1 (not shown: DPM-DC inhibit)
COCCNC(=O)C(c1ccc(C)o1)N(C(=O)c1snc(C(N)=O)c1N)c1cc(C)cc(C)c1 (centres undefined)	Fluor 339 460 2.1
CCOC(=O)C1CCCN(c2ncnc3c2cnn3-c2cccc(C)c2)C1 (centres undefined)	none
N#Cc1nc(-c2ccc(OCc3ccccc3)cc2)oc1N1CCOCC1	none
Cc1cccc(S(=O)(=O)C(C#N)c2nc3ccccc3nc2N2CCOCC2)c1 (centres undefined)	none
CCCCNC(=O)CCC(=O)Nc1ccc2nc(N3CCOCC3)cc(C)c2c1	Fluor 339 460 4.7 (not shown: DPM-DC inhibit)
CC(=O)Nc1cc2c(cc1C(C)=O)OCCO2	Fluor 339 460 3.59 (not shown: DPM-DC inhibit)
COCc1nnc(NC(=O)c2ccc(S(=O)(=O)N(C)C3CCCCC3)cc2)o1	none
Cc1cccc(NC(=O)c2sc3nc(-c4ccccc4)cn3c2C)n1	none
Cn1c(-c2ccccc2)cc(=O)c2ccccc21	none
COc1ccc(-c2nc(C#N)c(NCCc3ccccc3)o2)cc1	Fluor 339 460 3.6 (not shown: DPM-DC inhibit)
COc1ccc(CCNc2oc(COc3ccccc3F)nc2C#N)cc1	none
COC(=O)c1ccccc1S(=O)(=O)N(Cc1cc2ccc(OC)cc2[nH]c1=O)CC1CCCO1 (centres undefined)	PMK inhibit 25
O=C(O)c1cc2c(s1)-c1ccccc1OC2	Fluor 339 460 2.22 (not shown: DPM-DC inhibit)
CCOC(=O)c1ccc(N2CC(O)=C(c3nc4ccccc4c(=O)[nH]3)C2=N)cc1	Fluor 339 460 2.4 (not shown: DPM-DC inhibit)
COCc1cc(C)[nH]c(=O)c1C#N	Fluor 339 460 2.19 (not shown: DPM-DC inhibit)
COc1nc(C)ccc1-c1noc(-c2ccco2)n1	none
CCOC(=O)Nc1ccc(S(=O)(=O)Nn2cnnc2)cc1	none
Cc1ccc(-c2nc(C#N)c(NCCc3ccccn3)o2)cc1	Fluor 339 460 2.6
COc1ccc(-c2cc(C(F)F)n3ncc(C(=O)NCCCN4CCCC4=O)c3n2)cc1	Fluor 339 460 2.2 (not shown: DPM-DC inhibit)
Cc1cc2n(n1)C(c1cn(-c3ccccc3)nc1C)Nc1ccccc1-2 (centres undefined)	Fluor 339 460 2.1
